Screening data (PubChem)
TDP1 cell noCPT = qHTS for Inhibitors of human tyrosyl-DNA phosphodiesterase 1 (TDP1): qHTS in cells in absence of CPT | DT40 Tdp1-/- hTDP1 cells, no CPT, ATP luminescence, 48 h | Potency, µM (top dose mostly 46.2 µM), actives largely listed as inhibitors | 420,000 tested, 15% active | AID 686978, 2013; note: nearly all actives have a fitted effect of over 55% in size
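No-CPT arm: Tdp1-/-;hTDP1 DT40 cells (400/well) plus compounds, incubated ≥48 hr at 37 °C. Readout CellTiter-Glo luminescence.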
HT1080NT lethal = kills 2HG-producing HT-1080-NT fibrosarcoma cells. HT-1080-NT fibrosarcoma viability, CellTiter-Glo ATP luminescence, 48 h. Potency, µM (doses to about 46.1 µM), actives largely listed as cytotoxic. 360,000 tested, 1.6% active. AID 686970;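 note: NT is the 2HG producing partner of a matched IDH1 knockdown line; nearly all actives have a fitted effect of over 55% in size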
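A 48-hour cytotoxicity screen used HT-1080-NT cells plated 2 hours before compound delivery. ATP-based CellTiter-Glo luminescence measured viability, normalized to DMSO and no-cell controls.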
KB-3-1 tox = kills parental KB-3-1 adenocarcinoma cells | 400,000 tested, 1.4% active | AID 1347075 | Potency, µM (highest dose often 46.1 µM), hits mostly cytotoxic | KB-3-1 viability, CellTiter-Glo ATP luminescence, 72 h; note: nearly all actives have a fitted effect of over 60% in size
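Cytotoxicity in the drug-sensitive parental line KB-3-1 was scored as loss of CellTiter-Glo luminescence following 72 h incubation with compound. Values come from curve fitting of normalized concentration-response data.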
KB-V1 MDR tox = kills drug-selected multidrug resistant KB-V1 cells; KB-V1 MDR cells viability, CellTiter-Glo, 72 h; Potency, µM (top dose mostly 46.1 µM), hits mostly cytotoxic; 400,000 tested, 3.4% active; note: nearly all actives have a fitted effect of over 60% in size
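KB-V1 cells (P-gp-expressing MDR subline of KB-3-1) in phenol-red-free DMEM with 10% FBS were exposed to library compounds over a concentration series for 72 h at 37 degrees C. Viability read by CellTiter-Glo luminescence; concentration-effect curves fitted after normalization.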
DT40 TDP1 CPT = growth inhibition of DT40 Tdp1-/-;hTDP1 cells with camptothecin (screen for TDP1 inhibitors). Potency, µM (top dose mostly 46.2 µM), actives largely listed as inhibitors. 420,000 tested, 12% active. chicken DT40 Tdp1-/-;hTDP1 cells + 20 nM CPT, ATP luminescence, 48 h; note: nearly all actives have a fitted effect of over 55% in size
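Cell growth measured by CellTiter-Glo luminescence after a minimum 48 h, 37 C compound exposure with 20 nM CPT in Tdp1-knockout DT40 cells stably expressing hTDP1, seeded 400/well; qHTS titration format.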
HT1080 IDH1KD tx = kills HT-1080 cells with IDH1 knockdown. AID 686971. 360,000 tested, 2% active. Potency, µM (series often up to 46.1 µM), most hits filed as cytotoxic. HT-1080 IDH1 knockdown viability, ATP luminescence, 48 h
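After a 2 h attachment period, IDH1KD HT-1080 cells took pin-transferred compound for 48 h at 37 °C; ATP-based luminescence after 10 min room-temperature reagent incubation reported viability.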
Numbers stand for hits; . = inactive; ? = inconclusive; / = no result shown; ! = not active in a repeat. Hits are enriched below; roughly 19% of the tested compounds scored in any of these assays. Calls come from the whole dose curve; as a rule, active = well fitted curve in the direction sought with a large enough effect; inconclusive = small, poorly fitted or top-dose-only effect, or another doubt; inactive = no such curve, though single readings can be large; an effect the other way counts as inactive or inconclusive.

SMILES	TDP1 cell noCPT	HT1080NT lethal	KB-3-1 tox	KB-V1 MDR tox	DT40 TDP1 CPT	HT1080 IDH1KD tx
COc1ccc(C)cc1NC(=O)N1CCN(S(=O)(=O)c2ccc3c(ccn3C)c2)CC1	/	/	.	.	/	/
COc1ccc(C2/C=C\CC(NS(=O)(=O)c3ccc(C)cc3)CC(=O)N2Cc2ccccc2F)cc1 (configuration not stated)	?	.	?	.	23.1µM	.
CCOC(=O)c1c(CC(C)C)csc1NC(C)=O	.	.	.	.	.	.
Cc1cc(O)c(Oc2cc(C)cc(O)c2O)c(O)c1	5.2µM	?	.	.	4.6µM	?
COc1ccc(C[C@H](N)C(=O)N[C@H]2[C@@H](O)[C@H](n3cnc4c(N(C)C)ncnc43)O[C@@H]2CO)cc1	8.2µM!	.	0.41µM	.	.	.
COC(=O)c1ccc(N/C=C/C(=O)c2ccccc2)cc1	.	.	.	.	.	.
COCCOC(=O)c1[nH]c2c(c1C)C(=O)CC(c1cc(OC)c(OC)c(OC)c1)C2 (configuration not stated)	2.91µM	.	.	.	3.66µM	.
Cn1c(C(=O)Nc2ccc3c(c2)OCO3)cc2sccc21	?	.	.	?	?	.
Cn1nc(C(=O)N2CCN(c3cccc(Cl)c3)CC2)c2c1-c1ccccc1S(=O)(=O)C2	?	.	.	?	18µM	.
CC(C)Cn1c(N)c(C(=O)COC(=O)c2cnccn2)c(=O)n(C)c1=O	.	.	.	.	?	.
CCn1nc(NS(=O)(=O)c2ccccc2)c2cc3ccccc3nc21	?	.	.	.	23.1µM	.
Cc1ccc(NC(=O)Cn2c(=O)n(Cc3ccccc3)c(=O)c3sc4ccccc4c32)cc1	5.8µM	/	/	/	5.8µM	/
COc1ccc(-c2cc(=O)c3ccccc3s2)cc1	?	.	.	15µM	?	.
Cc1ccc(-n2cc(C(=O)Oc3cccc(C)c3)c3ccccc3c2=O)cc1	.	/	.	.	.	/
CCN(CC)S(=O)(=O)c1ccc(-c2nnc(SCC(=O)c3ccc(OC)cc3)o2)cc1	.	.	.	.	.	.
COc1ccc(NC(=O)Cn2cc(C(=O)c3ccc(C)c(C)c3)c(=O)c3cc(OC)ccc32)cc1	.	/	.	.	.	/
CCOc1ccc(/C=C/c2cc[n+](C)c3ccccc23)cc1OCC	?	/	?	.	?	/
CCN(CC(=O)Nc1c(F)cccc1F)C(=O)c1ccc(COc2ccccc2)cc1	?	.	.	?	?	.
Cc1ccc2cc(CCNC(=O)c3ccc4c(c3)OCO4)c(=O)[nH]c2c1C	14.6µM	.	.	?	20.6µM	.
COc1cccc(C#Cc2ccc3c(c2)O[C@H](CN(C)S(=O)(=O)c2ccccc2F)[C@H](C)CN([C@H](C)CO)S3(=O)=O)c1	?	.	.	.	.	.
COc1cccc(NC(=O)C2CC(=O)n3cnnc3S2)c1 (configuration not stated)	5.2µM	.	.	.	2.9µM	.
O=C(NCc1ccc(N2CCCC2=O)cc1)Nc1cccc(Cl)c1	?	.	.	16µM	.	.
O=C(COC(=O)/C=C/c1ccc(Cl)c(Cl)c1)NC1CCCC1	.	.	.	.	.	.
CCCN(CCC)C(=O)CCSCCC(=O)N(CCC)CCC	?	.	.	18µM	.	.
CC1CC(=O)Nc2ccccc2N1C(=O)COc1cc(Cl)ccc1Cl (configuration not stated)	.	.	.	.	.	.
Cn1c(=O)c2cc(NC(=O)CCc3ccccc3)ccc2n1-c1ccccc1F	13µM	?	?	.	11.6µM	7.31µM
